Hit rate of the full screen: of about 280,000 compounds, about 2,600 (0.93%) were called active. Not shown: some 8% with an inconclusive outcome. Shown is part of a subset that was picked to be rich in actives. A number with no mark means an inactive call. Calls follow the shape of the dose curve; as a rule, active = well fitted curve in the direction sought with a large enough effect; inconclusive = small, poorly fitted or top-dose-only effect; inactive = flat fitted curve, though single readings scatter.
% is scaled to controls: 0 for no effect and ±100 for the full control effect; potency is read from the fitted curve at half-maximal effect; tags tell the direction and shape of the fitted curve or compound fluorescence and quenching.

The assay in a line: Counterscreen qHTS for Inhibitors of Tau Fibril Formation, Fluorescence Polarization. Also: nearly all actives have a fitted effect of over 55% in size. As to conditions: tau K18 P301L (four-repeat tau fragment) Alexa594 fluorescence, heparin fibrillization; series mostly up to 57.7 µM; activity change, negative = decrease: at the top concentration. Summed up: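 Human K18 P301L tau (15 uM unlabeled plus 0.24 uM Alexa 594-labeled, final) in 100 mM sodium acetate pH 7 was mixed with compound and 20 uM heparin and incubated 6 hr at 37 C.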
For `O=C(O)C1CCN(c2ccc([N+](=O)[O-])cc2[N+](=O)[O-])CC1`, the “activity change, negative = decrease” value was 9.45%. `COc1cc(NC(=O)c2cncc(-c3ccc(C#N)cc3)c2)cc(C(=O)Nc2cccc(C(F)(F)F)c2)c1`: the “activity change, negative = decrease” value was -13%.

Take `COc1ccc2[nH]c3c(c2c1)CCN(C(=O)CCC1CCCC1)C3c1ccc(F)cc1` (configuration not stated): the “activity change, negative = decrease” value was -21.7%. The same measure, in the same setting: the figure for `CCN1/C(=C/c2ccc3ccc(C)cc3[n+]2CC)Sc2ccccc21` is -15.8%.

As to `Cc1cccc(Cn2c(CN3CCC(C(=O)NCc4ccccc4Cl)CC3)cc3ccccc32)c1`, the “activity change, negative = decrease” value was -1.33%. Take `CCSC1=C(C#N)C(=O)n2c1cc1c2CCCC1`: the Potency is 31.6 µM [quencher] (active). Take `CN(c1ccccc1)c1nc(N)c([N+](=O)[O-])c(NCc2ccco2)n1`: the “activity change, negative = decrease” value is -11.3%. As to `CCOc1ccc2nc(NC(=O)CSc3nc4c(c(=O)n(C)c(=O)n4C)n3CC)sc2c1`, the “activity change, negative = decrease” value was 0.975%. Turning to `Cc1cc([N+](=O)[O-])ccc1NC(=O)c1ccc(NC(=O)C(C)C)cc1`, the “activity change, negative = decrease” value is -6.04%. Still for that read-out and setting: under `COc1ccc(C)cc1NC(=O)CCc1c(C)nn(-c2ccc(N3CCOCC3)nn2)c1C` stands 4.93%; under `Cc1ccc(C2CCN(C(=O)c3cnn(-c4ccccc4Cl)c3C3CCN(C(=O)OC(C)(C)C)CC3)C2)cc1` (configuration not stated), -10.5%; under `CCOc1ccc(N(CC)C(=O)c2noc3c2COc2ccc(C)cc2-3)cc1`, -0.276%. Turning to `CN=c1scc(-c2cc(OC)ccc2OC)n1/N=C/c1c(C)[nH]c2ccccc12`, the Potency was 12.6 µM [quencher] (active). Take `O=C(Nc1ccc2ccccc2c1)Nc1ccc2snnc2c1`: the Potency is 4.47 µM [quencher] (active). As to `CCN(c1ccc(Cl)cc1)S(=O)(=O)c1nnc(NC(=O)c2ccco2)s1`, the “activity change, negative = decrease” value is -2.62%. The same measure, in the same setting: under `Cc1ccc2nc(-c3cccnc3)c(NC3CCCC3)n2c1` stands -14.6%. Consider `Cc1cccc(CCNC(=O)c2ccc3c(c2)nc2n3CCC(C)C2)c1` (configuration not stated), for which the “activity change, negative = decrease” value is -12.3%. In the case of `COc1ccc(NC(=O)NC(C)c2c(-n3cccc3)sc(C)c2C)cc1OC` (configuration not stated), the Potency was 15.8 µM [quencher] (active). With `CCCCN(CC)CCCNC(=O)c1nn(C)c2c1CSc1ccccc1-2`, the “activity change, negative = decrease” value was -8.6%. In the case of `CCSc1ncnc2c(C#N)c3n(c12)CCCCC3`, the “activity change, negative = decrease” value was -3.57%.

`COc1ccc(OC)c(Nc2nc(-c3ccc(O)c(O)c3)cs2)c1`: the Potency is 14.1 µM [quencher] (active). For the molecule `CC(C)(C)OC(=O)N1CCC(c2c(C(=O)N3CCc4ccccc4C3)cnn2-c2ccc(F)cc2)CC1`, the “activity change, negative = decrease” value was -6.75%.

Turning to `CC(C)(C)c1ccc(NC(=O)NCc2ccco2)cc1`, the “activity change, negative = decrease” value is -22.4%. On to `O=[N+]([O-])c1ccc(N/N=C/c2ccccc2)cc1`, for which the Potency is 8.91 µM [quencher] (active). Consider `O=C(NC(=S)Nc1cccc2c(O)cccc12)c1cccc(Br)c1`, for which the Potency was 11.2 µM [quencher] (active).

Take `Clc1ccc(Nc2ncnc3c2nnn3Cc2ccccc2)cc1`: the “activity change, negative = decrease” value was -14%.

With `CSc1nc(Nc2ccc(F)cc2)cc(-c2ccccc2)n1`, the Potency is 7.08 µM [quencher] (active).

As for `O=C(Cn1cc(SCc2cccc(Cl)c2)c2ccccc21)N1CCCCC1`, the “activity change, negative = decrease” value was -24.4%. For the molecule `CC(C)(C)OC(=O)N1CCC(c2c(C(=O)N3CCN(c4cccc(Cl)c4)CC3)cnn2-c2cccc(Cl)c2)CC1`, the “activity change, negative = decrease” value is -9.84%. Same read-out and setting: under `CCN(CC)c1ccc2c(Nc3ccccc3)c(C=O)c(=O)oc2c1` stands -7.21%; under `CC(=O)N1CCCc2cc(S(=O)(=O)N3CCC(C(=O)NCc4ccc(F)cc4)CC3)ccc21`, -8.19%; under `O=C(CCn1ccc2cc(S(=O)(=O)N3CCCC3)ccc21)NCc1cccc(Cl)c1`, -25.8%. For `CCOc1ccccc1NC(=O)CN1CCCN(Cc2cccc(Cl)c2)S1(=O)=O`, the “activity change, negative = decrease” value was -16.6%. Same read-out and setting: under `CCOc1ccccc1C(=O)NC1(C(F)(F)F)NC(=O)N(CCc2ccc(OC)c(OC)c2)C1=O` (configuration not stated) stands -25.1%. `Cc1c(O)cc(O)c2c(=O)c(-c3ccc(O)cc3)coc12`: the “activity change, negative = decrease” value was 1.54%. As to `COc1ccc(OC)c(NC(=O)CN2CCCN(Cc3cc(C)ccc3C)S2(=O)=O)c1`, the “activity change, negative = decrease” value is -18.6%. Same read-out and setting: the figure for `O=C(N/N=C/c1ccc([N+](=O)[O-])o1)c1cccc(S(=O)(=O)N2CCOCC2)c1` is -23.1%. Same read-out and setting: the figure for `CN(C)c1cccc(C(=O)Nc2nc3ccc(S(=O)(=O)NC(C)(C)C)cc3s2)c1` is -26.9%; for `CC(C)(C)c1ccc(C(=O)NCC(c2ccc(Cl)cc2)N2CCOCC2)cc1` (configuration not stated) it is -15%.

For `COc1ccc(CNc2nc(-c3ccc(Cl)cc3)nn2C(=O)c2ccccc2)cc1`, the “activity change, negative = decrease” value is -27.4%. Same read-out and setting: the figure for `O=S(=O)(c1ccc2nc(N3CCN(c4cccc(Cl)c4)CC3)ccc2c1)N1CCCCC1` is -10.5%.

Consider `CC1(C)CN=C(N2CCN(c3ncnc4sc5c(c34)CCCC5)CC2)S1`, for which the “activity change, negative = decrease” value was 2.38%.

In the case of `CCc1ccc(NC(=O)Cn2nc(C)c([N+](=O)[O-])c2C)cc1`, the “activity change, negative = decrease” value is -4.39%. The same measure, in the same setting: under `Cc1cccc(C(=O)N2c3nc(-c4ccco4)nn3C3(CCCCC3)[C@@H]3CCCC[C@@H]32)c1` stands -1.79%. The same measure, in the same setting: under `CCOc1ccc(CNC(=O)Cn2cc3c(n2)-c2c(oc(C(=O)N4CCCC4)c2C)CC3)cc1` stands -13.1%; under `CCOC(=O)C1CCN(C(=O)Nc2cccc(OC)c2)CC1`, -1.62%. For the molecule `COc1ccc(-c2c(C)cc3oc(=O)cc(-c4ccccc4)c3c2C)cc1F`, the “activity change, negative = decrease” value is -24.1% [at 81.3 µM].

For `CSc1nc(-c2ccccc2Cl)nc2c1Cc1c(CO)cnc(C)c1O2`, the “activity change, negative = decrease” value is 2.81%. Turning to `CCC(=O)Nc1ccc2c(c1)nc(CCN1CCN(C)CC1)n2C`, the “activity change, negative = decrease” value was 6.79%. For `COc1ccc2[nH]cc(/C=C(/C#N)S(=O)(=O)c3ccccc3)c2c1`, the Potency was 25.1 µM [quencher] (active).

For `Cc1ccccc1C(=O)Nc1nnc(S(=O)(=O)N(C)c2ccc(Cl)cc2)s1`, the “activity change, negative = decrease” value is -20%. For the molecule `COc1ccc(-c2cc(-c3ccc(N)cc3)nc(N)c2C#N)cc1OC`, the Potency was 28.2 µM [quencher] (active). `COc1ccc(-c2c(C)cc3oc(=O)cc(-c4ccccc4)c3c2C)cc1OC`: the “activity change, negative = decrease” value is -21.6% [at 81.3 µM]. Take `CCOC(=O)c1ccc(NC(=O)CCn2cnnn2)cc1`: the “activity change, negative = decrease” value was -11.4%. On the same count and under the same terms, under `Fc1ccc2[nH]c3c(N4CCSCC4)ncnc3c2c1` stands -10.8%; under `Cc1ccc2nc(/C(C#N)=C/c3ccc(-c4ccc(C(=O)OC(C)C)cc4)o3)[nH]c2c1`, -26.4%; under `COc1ccccc1-c1ccnc2[nH]n(-c3ccccc3)c(=O)c12`, -12.9%. Still for that read-out and setting: under `Cc1ccc(Oc2c(C(F)(F)F)oc3c(CN4CCCCC4)c(O)ccc3c2=O)cc1` stands 2.89%. Take `CCOc1cc(C2C(C(=O)OC)=C(C)NC3=C2C(=O)c2ccccc23)ccc1O` (configuration not stated): the Potency is 17.8 µM [quencher] (active).

As to `COc1ccccc1NC(=O)CSC1=Nc2ccccc2C2=NC(CC(=O)NCc3cccs3)C(=O)N12` (configuration not stated), the “activity change, negative = decrease” value was -7.59%.

For the molecule `COc1ncnc2sc3c(c12)CCCC3`, the “activity change, negative = decrease” value is 6.33%. For `O=[N+]([O-])c1ccccc1NCc1ccc(Cl)cc1`, the “activity change, negative = decrease” value was -16.6%.

For the origin of these results see PubChem BioAssay AID1463 (National Center for Advancing Translational Sciences (NCATS), 2008).
